Source: PubChem BioAssay
aSyn UTR act: Activators via SNCA 5'UTR binding, MLPCN. activity score, % (tested at 7.5 µM), hits read low. 7.1% of 300,000 active. alpha-synuclein 5'UTR reporter, activators screen; in the data active = activity score below about -60%
Numbers without * were called inactive. The list is a sample of the results.

SMILES | aSyn UTR act
COc1ccc(NC(=O)Nc2ccccn2)cc1OC | -79*
COC(=O)c1ccc2[nH]c(C(C)(C)O)c(C)c2c1 | -94*
COc1cccc(C(=O)Nc2nc3ccccc3[nH]2)c1 | 63
COc1ccccc1C(=O)N1CCN(c2cccc(Cl)c2)CC1 | 64
Cc1ccc(-c2nnc(NC(=O)c3ccco3)s2)cc1 | -84*
Oc1ccc(/C=N/Nc2nccnc2Cl)cc1 | -124*
CC1CCN(C(=S)NCCc2ccccc2)CC1 | -138*
Cn1c(C(=O)NC2CCCCC2)cc2c(=O)n3ccccc3nc21 | -134*
CC1CC(C)CN(C(=O)c2cc3cc(Br)cc(Br)c3o2)C1 (configuration not stated) | -121*
Fc1ccc(N/N=C/c2ccncc2)c(F)c1 | -177*
CCOC(=O)c1ccc(N2Cc3ccccc3C2)cc1O | -122*
Cc1ccc(O)c(N=Cc2sc3ccccc3c2Cl)c1 | -90*
COc1cccc(NC(=O)Nc2cccs2)c1 | -80*
Clc1cccc(/C=N/Nc2nnc(Cl)c3ccccc23)c1 | -197*
COc1ccccc1N(CC(=O)N/N=C/c1c(O)ccc2ccccc12)S(C)(=O)=O | 49
COc1cccc(-c2noc(C3CCCN(C(=O)CC(C)(C)C)C3)n2)c1 (configuration not stated) | -127*
O=C(/C=C/c1ccccc1)NC1CC2CCC1C2 (configuration not stated) | -110*
COc1ccc(/C(N)=N/OC(=O)c2cccc([N+](=O)[O-])c2)cc1 | -129*
CC(=O)Nc1sc(N/N=C\c2ccccc2F)nc1-c1cccs1 | -184*
Cc1ccc(/C=N/N2CCN(Cc3ccccc3)CC2)s1 | -83*
CC(=O)Nc1nc(-c2ccc(Cl)cc2)nc(C)c1C(C)=O | -111*
c1ccc(COc2ccc(OCCn3cncn3)cc2)cc1 | -110*
Cc1cc(N2CCOCC2)nc2ccc(NC(=S)NC(C)C)cc12 | -93*
O=[N+]([O-])c1ccccc1S(=O)(=O)c1ccccc1[N+](=O)[O-] | -62*
O=c1c2ccccc2cnn1CCOc1ccccc1 | 72
SMILES | aSyn UTR act
Cc1ccc(-c2cc(-c3ccc(F)cc3)nc(N)c2C#N)o1 | 63
C/C(=N\NC(=O)c1c(Cl)c(C)nn1C)c1cccc(NC(=O)COc2ccc(Cl)cc2)c1 | -100*
O=C1CC(c2ccccc2)Sc2nc3ccccc3n21 (configuration not stated) | -196*
Cc1ccc(/C=C/C(=O)c2ccc(C)cc2)cc1 | -150*
CN=c1scc(-c2ccccc2Br)n1/N=C/c1ccc[nH]1 | 64
COc1ccc(-c2nc(-c3ccc(C(=O)O)cc3)no2)cc1 | -90*
O=C(Nc1ccc(Cl)cc1Cl)C1=Cc2ccccc2OC1 | -192*
CC(C)(C)C(=O)NC(=S)NNC(=O)c1ccc(-c2ccccc2)cc1 | 67
COc1ccc(Oc2nnnn2-c2ccccc2)cc1 | -87*
Cc1cccc(NC(=O)Nc2cc(C)cc(C)n2)c1 | -184*
O=C(C#Cc1ccccc1)c1ccc([N+](=O)[O-])cc1 | -95*
O=c1c(Br)c(N2CCOCC2)cnn1-c1ccccc1 | -144*
O=C(/C=C/c1cccs1)N1CCCCC1 | -92*
Cc1ccc(Nc2nc(-c3ccc(O)c(O)c3)cs2)nc1 | -216*
CCOC(=O)CC(NC(=O)c1cc2cccc(OC)c2oc1=O)c1ccc(OC)cc1 (configuration not stated) | -70*
CCOc1ccc(NC(=O)c2nsc(Cl)c2Cl)cc1 | -117*
CCOC(=O)c1sc2nc(CSc3ccccc3)nc(N3CCCN(C)CC3)c2c1C | 78
Cc1ccc(-c2nn3c(C)nnc3s2)cc1N | -79*
COc1cc(/C=N/NC(=O)c2cccnc2)ccc1OCC(=O)Nc1ccccc1Cl | -73*
c1ccc(-c2nnc(CN3CCCCC3)o2)cc1 | -74*
COc1cccc(OC)c1OCCCOc1cccc2cccnc12 | -106*
O=C(OCc1nc2ccccc2s1)c1ccc(Br)s1 | -72*
COc1ccccc1C(=O)NC(=Nc1nc2ccccc2o1)NC(=O)c1ccccc1OC | -92*
Cc1cccc(N(C(=O)c2nsc(Cl)c2Cl)C(C(=O)NC2CCCC2)c2ccc(O)cc2)c1 (configuration not stated) | -82*
O=[N+]([O-])c1ccccc1/C=N\N1CCN(c2ccccc2)CC1 | -201*
SMILES | aSyn UTR act
Cc1ccc(-c2csc(N=C(N)N)n2)c(C)c1 | -94*
N#C/C(=C/c1ccc(N2CCOCC2)o1)c1ccc(Cl)cc1 | -286*
COc1ccc(-c2nc3ccccc3n2OC(C)C(=O)O)cc1 (configuration not stated) | -196*
CNc1ncc(C(=O)c2ccc(Cl)c(Cl)c2)s1 | -149*
Cc1ccc(NC(=O)CC(=O)c2ccccc2)cc1C | -117*
COc1ccc(-c2cn3cc(Br)cnc3n2)cc1 | -123*
COC(=O)c1sc2nc(-c3ccco3)ccc2c1N | -236*
CC1CCN(c2nc3ccc(C(=O)NCCCN4CCCCC4)cc3s2)CC1 | -282*
Brc1ccc(-c2nc(-c3cccnc3)no2)o1 | -164*
Cc1ccc(O)c(NC(=O)c2cc(-c3ccc(F)cc3)on2)c1 | -147*
O=C(Cn1ncc(N2CCOCC2)c(Br)c1=O)c1ccc(Cl)cc1 | -111*
C/C(=N\NC(=O)c1ccc(F)cc1)c1ccccn1 | -93*
Cc1ccc(NC(=O)c2cc(-c3ccccc3)nn2-c2ccccc2)cc1 | -98*
O=C(NCc1cc2ccccc2[nH]1)c1ccccc1F | -81*
O=C(CSc1nnc(NC(=O)c2ccccc2F)s1)NCc1ccco1 | -80*
COc1ccc2c(Cn3cnc4cc([N+](=O)[O-])ccc4c3=O)cc(=O)oc2c1 | 72
CC1Sc2ccc(C(=O)Nc3ccccc3OC(F)F)cc2NC1=O (configuration not stated) | -81*
FC(F)(F)c1cccc(-c2ccc(-c3csnn3)o2)c1 | -85*
Cc1ccn2c(C(=O)CSc3ccccc3)c(C)nc2c1 | -65*
CC(=O)c1ccc(NS(=O)(=O)c2c(C)cc(C)cc2C)cc1 | -102*
O=C(Nc1cccc(F)c1)Nc1ccc2c(c1)CCC2 | -160*
CNS(=O)(=O)c1ccc2nc(NC(=O)/C=C/c3ccco3)sc2c1 | -230*
Oc1cccc(/C=N/Nc2ncnc3c2ncn3Cc2ccccc2)c1 | -77*
Cc1ccc(S(=O)(=O)N2CCCCC2CCNC(=O)C(=O)NCc2ccco2)cc1 (configuration not stated) | -66*
CC(=C/c1ccccc1)/C=N/NC(=O)c1cnccn1 | -190*
SMILES | aSyn UTR act
Cc1cc2oc(=O)c(CC(=O)NCCCN(C)C)c(C)c2c2occ(C(C)(C)C)c12 | 61
O=C1CCCc2c1sc1nc3n(c(=O)c21)CCCCC3 | -107*
COc1ccc(-c2oc3ccccc3c(=O)c2OC(C)=O)cc1 | -174*
N#Cc1ccccc1NC(=O)c1ccc2c(Cl)c3c(nc2c1)CCCC3 | -219*
COc1ccc2nc(SCC(=O)Nc3ccc4sc(C)nc4c3)c(C#N)cc2c1 | -148*
CC(C)OC(=O)c1ccc(NC(=O)CSc2nc3ncccc3[nH]2)cc1 | -62*
Cn1c(N)c(C(C[N+](=O)[O-])c2c(F)cccc2Cl)c(=O)n(C)c1=O (configuration not stated) | -66*
CNCc1cc(Cl)cc(OC)c1OC(C)C | -81*
Nc1nc(Nc2ccccc2)nc(NCc2ccccc2)c1[N+](=O)[O-] | 84
O=C(Nc1ccc(Cl)c(Cl)c1)c1ccc2c(c1)OCO2 | -133*
